Pf Dd2 inh = Plasmodium falciparum Dd2 growth inhibition | P. falciparum Dd2 growth, SYBR Green, 72 h | actives 4.3% (n = 120,000) | Potency, µM (doses to about 28.9 µM), for inactives: top-dose activity, negative = inhibition, most hits filed as inhibitors; active = well fitted inhibition curve with a large enough effect;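 also: plate controls were DMSO vehicle for no effect and reference drug for full effect; nearly all actives have a fitted effect of over 65% in size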
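Readout: SYBR Green fluorescence, 485 nm excitation, 535 nm emission, after ~16 h lysis at 37C. Before that, Dd2-infected red cells (2.5% hematocrit) grew 72 h with compound, 29 uM top final concentration.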
An asterisk follows results filed as active; i = inactive; [ ] = another dose, or the depositor's remark. This is one part of a sample in which hits are shown more often than they occur. Potency is read from the fitted curve at half-maximal effect.

SMILES	Pf Dd2 inh
CN1CCC(N2C[C@@H]3C[C@H]2C(=O)N(Cc2ccc(OC(F)(F)F)cc2)c2ccccc2O3)CC1	10µM*
CCN1CCN(c2cc(C)c3cc(NC(=O)c4cc(OC)cc(OC)c4)ccc3n2)CC1	0.4µM*
O=C(c1ccc(OC(F)(F)F)cc1)N1CCN(c2cc(-c3ccccc3)[nH]n2)CC1	i
CCNc1ncnc2sc3c(c12)CCN(C(=O)COC)C3	-9%
CN(CCc1ccccc1)C(=O)c1cc2c(s1)CCN(C(=O)c1ccc(Cl)cc1)C2	-2%
COc1cc2c(cc1OC)C(CNC(=O)C1CCCC1)N(C(=O)NC(C)C)CC2 (configuration not stated)	i
Cc1ccccc1-c1cc(O)c2c(c1)CN(C(=O)C1CCNCC1)CCO2	-25%
CCOc1ccc(C(=O)N2CCN(c3cc(-c4ccc(F)cc4)[nH]n3)CC2)cc1OCC	i
COCCO[C@H]1C(=O)N(C2CCN(C(=O)c3cc4ccccc4[nH]3)CC2)[C@H]1c1ccncc1	i
O=C(c1ccc2c(c1)OCO2)N1CCC2(CC1)N=C(c1ccc(Br)cc1)NO2	i
Cc1ccc(CNC(=O)N2C[C@@H](F)C[C@H]2C(=O)N2CCCCC2)cc1	i
CCN(CCCNC(=O)c1cc(Nc2ccccc2OC)nc2ccccc12)c1cccc(C)c1	11µM*
O=C1NC[C@@H](CCC(=O)N2CCc3ccccc32)N2C[C@@H](NS(=O)(=O)c3ccc(F)cc3)C[C@@H]12	i
O=C(Cc1ccc(Cl)cc1)NCc1nnc2cc(-c3nc(C4CC4)no3)ccn12	0.45µM*
Cc1ccc(-n2nc3c(N4CCC(C(=O)NC(C)c5ccccc5)CC4)nnc(C)c3c2C)cc1 (configuration not stated)	10µM*
COc1cccc(NC(=O)[C@@H]2C[C@@H](c3ccc(F)cc3)N([S+](=O)([O-])c3cccnc3)C2)c1	i
Cc1ccc(NC(=O)CN2C(=O)C(C)(C)c3ccccc32)cc1	-12%
Cn1ncc2c(C(=O)NCC3CC3)cc(-c3cccnc3)nc21	13µM*
O=C(NCCc1noc(-c2ccccc2)n1)C1CCCCC1	i
COc1coc(CN2CCCC(CCc3ccccc3F)C2)cc1=O (configuration not stated)	i
Cc1ccc(/C=C/c2nc3ccccc3n2S(=O)(=O)c2ccc(Br)cc2)cc1	5.6µM*
COCCNC(=O)[C@@H]1C[C@@H](O)CN1C1CCN(C(=O)c2cccc(OC)c2)CC1	-13%
Cc1ccccc1-c1cc(-c2c(C)noc2C)c2cncn2c1	3.2µM*
Cc1nc(CN2C(=O)OC3(CCN(Cc4c[nH]c5ccccc45)CC3)C2(C)c2ccccc2)cs1 (configuration not stated)	-1%
O=C(c1ccc2c(c1)N(Cc1ccccc1F)C(=O)c1ccccc1S2=O)N1CCN(c2ccccc2)CC1 (configuration not stated)	-2%
SMILES	Pf Dd2 inh
CC(C)S(=O)(=O)CCNc1nccc(-c2cccnc2)n1	-7%
O=C(NC[C@@H]1CCCN1)c1ccc(S(=O)(=O)NCc2ncc[nH]2)cc1	3%
O=C(NCc1ccccc1)C1CCN(c2ncnc3c2nc2n3CCCCC2)CC1	22%
COc1ccc(CCNC(=O)c2nnn3c2COC(c2ccc(C)cc2)C3)cc1OC (configuration not stated)	8.9µM*
CCCc1cc(C(=O)N2CCC(n3nccc3NC(=O)c3ccccc3C)CC2)n(C)n1	-10%
CN(C)CCNC(=O)c1cc2c(n1C)CCN(Cc1ccccc1)C2	13µM*
CN(C)C[C@@H]1CN(Cc2ccccc2)C[C@H]1NC(=O)NCc1ccco1	-27%
CN(C)[C@@H]1CN(C(=O)C2CCC2)CC[C@]1(O)c1ccccc1	i[5.79 µM]
CCC(C(=O)NCc1cc2c(cc1OC)CCC2)n1cccn1 (configuration not stated)	-11%
CC1CCCCN1Cc1c(O)ccc2c(=O)c(-c3ccccc3Cl)c(C(F)(F)F)oc12 (configuration not stated)	8.9µM*
COc1ccc(NC(=O)C2CN(S(=O)(=O)c3cccnc3)CC23CCCCC3)cc1 (configuration not stated)	-26%
CN(Cc1cccc(C(F)(F)F)c1)C(=O)C(C)(C)C	-1%[44.1 µM]
O=C(NCCc1ccccc1)N1CCc2nn(Cc3ccccc3)c(=O)n2CC1	41%
Cc1ccc(-c2cc(C(=O)Oc3ccccc3)c3cccc(C)c3n2)cc1	-10%
CC(C)C[C@@H]1N[C@H](C(=O)NCc2ccccn2)Cc2cn(Cc3ccncc3)c3cccc1c23	-29%
O=C(CC1CCN(S(=O)(=O)c2ccccc2)C1)NCc1ccccc1 (configuration not stated)	-20%
O=C1NCc2ccccc2CC12CCCN(Cc1ccc(F)cc1)C2 (configuration not stated)	-25%
COc1cccc(C(=O)N2CCOC[C@H](Oc3cccnc3)C2)c1	-3%[44.1 µM]
CC1=C(C(=O)Nc2cc(Cl)ccc2C)C(c2ccccc2F)n2ncnc2N1 (configuration not stated)	10%
C=CCNC(=O)N[C@H]1C[C@@H](C(=O)N[C@H](Cc2c[nH]c3ccccc23)C(N)=O)N(C(=O)c2cccn2C)C1	21%
CC(=O)c1ccc(NC(=O)Cn2c(-n3nc(C)cc3C)nc(C)cc2=O)cc1	i
CC(C)c1ccc(OCC(=O)c2ccc3c(c2)N(CCCC(=O)N2CCOCC2)C(=O)CO3)cc1	13µM*
CCC(=O)N1Cc2ccccc2CC2(CCN(CC3CCNCC3)C2)C1 (configuration not stated)	8%
CCOc1ccc(CN2CCc3nc(N4CCN(c5ccccn5)CC4)ncc3C2)cc1OC	-28%
O=c1[nH]c(N2CCOCC2)nc2c1CCN(Cc1cccc(Cl)c1)CC2	18%[5.79 µM]
SMILES	Pf Dd2 inh
COC(=O)c1ccc2nc(C[C@@H]3C[C@@H](C(C)C)[C@H](CNCc4ccc(OC)cc4O)C=C3C)[nH]c2c1	-7%
CCN1CCN(CCCNC(=O)c2cc3c(=O)n(C)c4ccccc4c3s2)CC1	3.2µM*
COCCn1ncc(N2CCC(NC(=O)c3ccc(C(C)C)cc3)CC2)cc1=O	-6%
CC1=C(C(=O)Nc2ccc(C)cc2C)C(c2cccn2C)n2ncnc2N1 (configuration not stated)	10%
O=C(c1cccnc1OC1CCN(Cc2ccccn2)C1)N1CCOCC1 (configuration not stated)	i
Cc1cc(C)n(-c2nc3ccccc3nc2Nc2cc(Cl)ccc2C)n1	31%
OCC1(CN2CCCC2)CCN(C/C=C/c2ccccc2)CC1	7.1µM*
COc1ccc(NC(=O)N2C[C@@H]3C[C@H](C2)c2c(NC(=O)Nc4ccccc4)ccc(=O)n2C3)cc1	-2%
Cc1ccc(C)c(NC(=O)N2CC(n3cc(COc4ccccc4)nn3)C2)c1	-8%
CC(C)=CCC1(CO)CCCN(c2ncccc2C(=O)N2CCCC2)C1 (configuration not stated)	-8%
COc1cccc([S+](=O)([O-])N2CCC(N3CCNC3=O)CC2)c1	14%
CN(CCn1ccnc1-c1ccc(CO)o1)S(C)(=O)=O	4%
O=C(NC1CCCCC1)N1Cc2[nH]cnc2C[C@H]1c1nc(-c2ccc(Cl)cc2)no1	-24%[44.1 µM]
Cn1cccc1CN1CCC2(CC1)CN[S+](=O)([O-])c1ccccc1N2	-24%

Screens: PubChem BioAssay, National Center for Advancing Translational Sciences (NCATS)
